Data on eleven molecules can be found in ChEMBL document CHEMBL3988442, “University of Dundee, Small-Polar-MMV Screening Library” (2021).

The structures appear in SMILES notation. For some of these results: Measured potencies and affinities stand elsewhere.

Common to all, as to design: scale not given: direction of the effect not stated beside the values
For experiment [1], the target named is Protein translocase subunit SecA (Escherichia coli (strain K12)) (UniProt P10408). As to the kind of experiment: Assay to Identify E. coli SecA ATPase Inhibitors. It counts as functional. Particulars: 30 µM.
Chain of Protein translocase subunit SecA (Escherichia coli (strain K12)) (P10408 whole entry): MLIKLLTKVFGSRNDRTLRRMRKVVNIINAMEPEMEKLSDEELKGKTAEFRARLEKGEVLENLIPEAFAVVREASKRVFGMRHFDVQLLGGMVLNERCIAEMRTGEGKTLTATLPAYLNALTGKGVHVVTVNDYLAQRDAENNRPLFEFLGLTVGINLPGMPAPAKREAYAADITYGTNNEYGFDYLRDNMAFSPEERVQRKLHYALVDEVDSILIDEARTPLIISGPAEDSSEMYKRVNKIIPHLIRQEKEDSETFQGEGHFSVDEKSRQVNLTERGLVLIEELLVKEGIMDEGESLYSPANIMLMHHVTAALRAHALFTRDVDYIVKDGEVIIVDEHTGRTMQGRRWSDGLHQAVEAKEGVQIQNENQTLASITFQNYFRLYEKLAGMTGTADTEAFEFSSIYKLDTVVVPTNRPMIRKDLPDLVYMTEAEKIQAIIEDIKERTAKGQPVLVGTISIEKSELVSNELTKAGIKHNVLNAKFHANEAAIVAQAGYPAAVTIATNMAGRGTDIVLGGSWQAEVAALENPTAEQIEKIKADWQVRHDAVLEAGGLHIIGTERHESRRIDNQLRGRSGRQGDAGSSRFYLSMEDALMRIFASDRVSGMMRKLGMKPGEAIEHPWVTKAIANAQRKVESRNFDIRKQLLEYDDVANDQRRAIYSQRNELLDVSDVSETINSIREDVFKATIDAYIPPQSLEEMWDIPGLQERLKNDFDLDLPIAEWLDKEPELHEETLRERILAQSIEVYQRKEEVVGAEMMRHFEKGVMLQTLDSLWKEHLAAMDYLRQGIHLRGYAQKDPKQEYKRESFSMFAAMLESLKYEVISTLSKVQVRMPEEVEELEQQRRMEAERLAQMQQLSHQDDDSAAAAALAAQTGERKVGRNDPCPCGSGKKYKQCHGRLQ
The target of experiment [2] is T1, Ubiquitin-activating enzyme e1, putative (Leishmania donovani (strain BPK282A1)) (UniProt E9BSI1).
T1 sequence (whole entry): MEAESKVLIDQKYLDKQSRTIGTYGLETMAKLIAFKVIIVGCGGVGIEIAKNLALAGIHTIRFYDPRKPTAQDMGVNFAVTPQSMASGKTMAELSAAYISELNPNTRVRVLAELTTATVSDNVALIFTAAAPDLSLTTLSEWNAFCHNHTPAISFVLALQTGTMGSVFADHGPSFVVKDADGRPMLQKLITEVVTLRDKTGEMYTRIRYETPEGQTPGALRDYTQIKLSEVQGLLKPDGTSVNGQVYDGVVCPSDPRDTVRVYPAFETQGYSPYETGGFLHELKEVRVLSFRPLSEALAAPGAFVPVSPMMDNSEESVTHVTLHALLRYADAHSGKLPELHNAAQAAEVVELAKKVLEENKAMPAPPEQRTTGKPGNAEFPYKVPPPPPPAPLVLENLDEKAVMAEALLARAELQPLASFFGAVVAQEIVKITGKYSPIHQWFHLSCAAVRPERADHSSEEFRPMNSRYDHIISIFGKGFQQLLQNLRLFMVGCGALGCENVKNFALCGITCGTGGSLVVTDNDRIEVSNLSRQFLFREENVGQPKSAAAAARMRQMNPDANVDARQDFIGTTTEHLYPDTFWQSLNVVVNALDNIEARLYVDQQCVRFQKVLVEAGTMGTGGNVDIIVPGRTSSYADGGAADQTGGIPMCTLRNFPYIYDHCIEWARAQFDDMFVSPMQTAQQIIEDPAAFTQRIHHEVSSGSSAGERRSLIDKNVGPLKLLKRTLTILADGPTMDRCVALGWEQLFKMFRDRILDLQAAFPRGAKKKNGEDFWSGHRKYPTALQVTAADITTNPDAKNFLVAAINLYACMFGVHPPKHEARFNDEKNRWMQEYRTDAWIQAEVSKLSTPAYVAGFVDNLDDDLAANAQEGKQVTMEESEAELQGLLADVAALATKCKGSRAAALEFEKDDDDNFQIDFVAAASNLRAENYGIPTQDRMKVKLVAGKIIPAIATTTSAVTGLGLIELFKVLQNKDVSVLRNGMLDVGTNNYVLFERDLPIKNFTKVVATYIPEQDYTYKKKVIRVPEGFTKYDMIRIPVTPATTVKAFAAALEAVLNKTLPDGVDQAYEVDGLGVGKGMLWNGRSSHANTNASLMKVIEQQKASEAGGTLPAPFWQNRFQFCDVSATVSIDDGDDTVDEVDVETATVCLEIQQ
Put plainly: Leishmania donovani Ubiquitin Activating Enzyme (LdE1). Format: functional. Particulars: 30 µM.

The target of experiment [3] is AMP-activated protein kinase, AMPK (Homo sapiens) (UniProt P54646+O43741+P54619+Q9UGJ0+Q9Y478+Q13131+Q9UGI9). As to the kind of experiment: AMP-dependent Kinase enzyme assay. An in vitro enzyme assay that detects ADP turnover that is directly proportional to AMPK activity. This uses naive AMPK that is activated during the assay with MK-8722. Format: functional. Particulars: 30 µM.

Experiment [4] deals with Sialic acid-binding Ig-like lectin 9 (Homo sapiens) (UniProt Q9Y336). Put plainly: Hs-Siglec9 ALPHAscreen SOP 20170721. Particulars: 10 µM.
Chain of Sialic acid-binding Ig-like lectin 9 (Homo sapiens) (Q9Y336 whole entry): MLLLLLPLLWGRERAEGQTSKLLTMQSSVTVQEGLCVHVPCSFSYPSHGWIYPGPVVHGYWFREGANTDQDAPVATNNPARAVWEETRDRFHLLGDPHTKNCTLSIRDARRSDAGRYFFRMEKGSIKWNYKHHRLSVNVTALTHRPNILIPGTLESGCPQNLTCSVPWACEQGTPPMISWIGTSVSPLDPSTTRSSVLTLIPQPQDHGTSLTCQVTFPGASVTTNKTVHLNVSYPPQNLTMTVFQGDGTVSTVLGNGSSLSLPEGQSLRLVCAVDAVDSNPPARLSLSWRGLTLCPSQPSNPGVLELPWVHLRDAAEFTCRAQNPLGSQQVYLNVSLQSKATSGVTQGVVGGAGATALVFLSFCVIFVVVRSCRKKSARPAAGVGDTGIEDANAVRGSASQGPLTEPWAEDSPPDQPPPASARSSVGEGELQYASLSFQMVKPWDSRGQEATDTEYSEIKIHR
The next experiment has as its system Trypanosoma cruzi. As to the kind of experiment: Trypanosoma cruzi phosphomannomutase and mannose-1-phosphate guanylyltransferase assay. It counts as functional. To be noted: 10 µM.
Experiment [5] concerns the target T2, Arginase-2, mitochondrial (Homo sapiens) (UniProt P78540).
T2 sequence (whole entry): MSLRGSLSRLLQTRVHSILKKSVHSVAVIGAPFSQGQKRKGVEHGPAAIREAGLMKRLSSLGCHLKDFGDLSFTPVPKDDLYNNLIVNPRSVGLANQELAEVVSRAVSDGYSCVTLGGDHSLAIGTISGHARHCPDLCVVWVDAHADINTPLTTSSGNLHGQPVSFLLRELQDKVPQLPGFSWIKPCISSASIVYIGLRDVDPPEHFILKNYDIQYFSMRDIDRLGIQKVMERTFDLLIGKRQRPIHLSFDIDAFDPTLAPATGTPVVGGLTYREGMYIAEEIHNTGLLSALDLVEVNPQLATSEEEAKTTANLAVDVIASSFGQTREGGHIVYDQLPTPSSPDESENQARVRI
As to the kind of experiment: in vitro enzyme assay to detect the production of urea directly proportional to the activity of Arginase II. Also: in the data most compounds retested in dose-response had high values. Particulars: 33.3 µM. It counts as functional.

Experiment [6] concerns the target T3, Proteasome subunit beta (Trypanosoma cruzi) (UniProt O96673).
T3 sequence (whole entry): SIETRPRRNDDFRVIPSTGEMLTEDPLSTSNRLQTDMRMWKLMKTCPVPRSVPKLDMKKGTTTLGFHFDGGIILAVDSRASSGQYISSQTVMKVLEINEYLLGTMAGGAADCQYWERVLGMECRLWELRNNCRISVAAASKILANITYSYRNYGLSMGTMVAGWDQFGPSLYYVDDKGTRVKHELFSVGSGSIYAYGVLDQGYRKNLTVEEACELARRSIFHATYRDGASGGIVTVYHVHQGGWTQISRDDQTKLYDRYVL
Put plainly: Trypanosoma cruzi proteasome chymotrypsin-like activity (TcProtChymo) assay. Also: in the data most compounds retested in dose-response had high values. It counts as functional. To be noted: 9.37 µM.

A further experiment is filed under the species Homo sapiens. As to the kind of experiment: To identify inhibition of the IFN signalling (Jak-Stat) pathway via expression of an eGFP reporter gene under the control of an IFN-stimulated response element (ISRE) containing MxA promoter. Format: functional. To be noted: 30 µM. (Reporter assays use an easily measured gene product as a stand-in for the process of interest.)

Experiment [7] addresses T4, Tyrosyl-tRNA synthetase, putative (Trypanosoma cruzi (strain CL Brener)) (UniProt Q4DSP6).
T4 sequence (whole entry): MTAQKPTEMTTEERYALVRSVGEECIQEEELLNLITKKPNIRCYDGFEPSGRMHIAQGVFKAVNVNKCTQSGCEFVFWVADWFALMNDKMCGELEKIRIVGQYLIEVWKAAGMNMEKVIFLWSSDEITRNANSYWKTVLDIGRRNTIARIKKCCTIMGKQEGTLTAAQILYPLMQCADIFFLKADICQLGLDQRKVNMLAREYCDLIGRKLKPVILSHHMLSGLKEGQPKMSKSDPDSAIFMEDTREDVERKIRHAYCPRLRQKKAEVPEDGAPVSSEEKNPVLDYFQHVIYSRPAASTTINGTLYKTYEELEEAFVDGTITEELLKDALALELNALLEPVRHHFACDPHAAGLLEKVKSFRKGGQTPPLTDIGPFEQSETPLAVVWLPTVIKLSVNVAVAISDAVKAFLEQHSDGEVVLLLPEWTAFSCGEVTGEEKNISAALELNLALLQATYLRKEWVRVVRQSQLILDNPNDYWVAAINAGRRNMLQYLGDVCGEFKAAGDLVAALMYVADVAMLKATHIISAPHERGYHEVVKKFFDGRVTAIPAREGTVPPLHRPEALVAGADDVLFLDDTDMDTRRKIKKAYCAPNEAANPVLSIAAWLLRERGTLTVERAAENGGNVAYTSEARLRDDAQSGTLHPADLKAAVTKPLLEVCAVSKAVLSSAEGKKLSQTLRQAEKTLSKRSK
As to the kind of experiment: Trypanosoma cruzi tyrosyl tRNA synthetase (TcYRS) _High Tyrosine SOP. Also: in the data most compounds retested in dose-response had high values. It counts as functional. Particulars: 30 µM.

Experiment [8] has as its target T4, Tyrosyl-tRNA synthetase, putative (Trypanosoma cruzi (strain CL Brener)). Put plainly: Trypanosoma cruzi tyrosyl tRNA synthetase (TcYRS) SOP. To be noted: 30 µM. Format: functional.
Experiment [9] addresses Chromo domain-containing protein 1 (Saccharomyces cerevisiae (strain ATCC 204508 / S288c) (Baker's yeast)) (UniProt P32657). Put plainly: ScCHD-1 Enzyme Inhibition Assay. Also: in the data most compounds retested in dose-response had high values. It counts as functional. To be noted: 30 µM.

Chain of Chromo domain-containing protein 1 (Saccharomyces cerevisiae (strain ATCC 204508 / S288c) (Baker's yeast)) (P32657 whole entry, the tested form may be a part): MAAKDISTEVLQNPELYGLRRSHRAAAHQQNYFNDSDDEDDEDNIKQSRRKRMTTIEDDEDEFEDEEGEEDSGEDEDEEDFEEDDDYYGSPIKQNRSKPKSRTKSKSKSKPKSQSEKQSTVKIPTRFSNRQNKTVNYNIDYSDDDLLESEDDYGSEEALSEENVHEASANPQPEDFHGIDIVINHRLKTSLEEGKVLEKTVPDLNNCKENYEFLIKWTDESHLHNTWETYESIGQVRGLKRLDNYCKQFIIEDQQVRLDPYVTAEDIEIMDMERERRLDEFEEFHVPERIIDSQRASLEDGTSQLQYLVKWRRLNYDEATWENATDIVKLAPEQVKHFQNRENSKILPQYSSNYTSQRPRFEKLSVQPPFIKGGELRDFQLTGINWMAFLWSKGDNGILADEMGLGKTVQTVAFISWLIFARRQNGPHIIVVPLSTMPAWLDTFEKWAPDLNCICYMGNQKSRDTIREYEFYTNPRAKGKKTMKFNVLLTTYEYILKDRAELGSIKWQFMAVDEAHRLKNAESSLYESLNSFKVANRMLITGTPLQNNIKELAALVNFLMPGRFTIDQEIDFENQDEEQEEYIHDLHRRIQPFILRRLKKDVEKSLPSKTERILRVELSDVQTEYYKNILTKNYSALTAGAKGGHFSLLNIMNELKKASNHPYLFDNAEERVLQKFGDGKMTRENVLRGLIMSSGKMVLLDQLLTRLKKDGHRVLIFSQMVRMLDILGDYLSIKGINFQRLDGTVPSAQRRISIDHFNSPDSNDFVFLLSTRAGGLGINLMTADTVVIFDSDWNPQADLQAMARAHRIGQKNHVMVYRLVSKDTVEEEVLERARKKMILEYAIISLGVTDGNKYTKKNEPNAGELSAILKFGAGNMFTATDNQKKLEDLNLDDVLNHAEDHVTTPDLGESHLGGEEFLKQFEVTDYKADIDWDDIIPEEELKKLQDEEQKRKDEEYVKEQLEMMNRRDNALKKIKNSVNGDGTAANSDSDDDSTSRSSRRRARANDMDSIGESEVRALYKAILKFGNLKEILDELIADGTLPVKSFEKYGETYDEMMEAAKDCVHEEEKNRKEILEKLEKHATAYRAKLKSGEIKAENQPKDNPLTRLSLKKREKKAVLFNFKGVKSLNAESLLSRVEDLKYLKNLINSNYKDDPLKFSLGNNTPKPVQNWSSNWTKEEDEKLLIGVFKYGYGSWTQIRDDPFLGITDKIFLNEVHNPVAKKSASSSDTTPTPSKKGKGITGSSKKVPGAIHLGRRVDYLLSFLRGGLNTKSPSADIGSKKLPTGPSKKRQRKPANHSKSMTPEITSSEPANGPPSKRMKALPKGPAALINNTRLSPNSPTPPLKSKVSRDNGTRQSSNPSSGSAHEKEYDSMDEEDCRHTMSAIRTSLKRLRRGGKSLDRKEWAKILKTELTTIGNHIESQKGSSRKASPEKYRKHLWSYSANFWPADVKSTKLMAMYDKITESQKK

For the molecule `COc1ccc(F)c(CN2CCC3(CCC(=O)N(CC(N)=O)C3)CC2)c1`, the Percent Effect was -4.11% in [1]; 5.33% in experiment [2]; -12.6% in experiment [3]; -1.01% in experiment [4]; -3.02% in the experiment with Trypanosoma cruzi; -3.12% in experiment [5]. Moreover, the Percent Effect was 12.4% in experiment [6]; 36.4% in the experiment listed under Homo sapiens; 6.01% in experiment [7]; 8.64% in experiment [8]; -5.79% in [9].

`Cc1ccc(C(=O)N2CCCC(C(=O)N3CCCCC3)C2)c(O)c1` (stereo unspecified): the Percent Effect in experiment [1] was -7.91%; in experiment [2], 10.8%; in [3], -4.33%; in experiment [4], -0.223%; in the experiment on Trypanosoma cruzi, -5.19%; in [5] it was -1.2%. Further, the Percent Effect was -2.7% in experiment [6]; 12.5% in the experiment listed under Homo sapiens; 2.46% in experiment [7]; 1.24% in experiment [8]; -4.49% in experiment [9].

On to `CNC(=O)c1nc2c(s1)CCN(C(=O)c1cccnc1)CC2`, for which the Percent Effect was 2.24% in experiment [1]; 0% in experiment [2]; 4.01% in experiment [3]; 3.91% in experiment [4]; -3.67% in the experiment with Trypanosoma cruzi; -50.4% in experiment [5]. Also, the Percent Effect is 3.42% in [6]; 3.61% in the experiment listed under Homo sapiens; 3.12% in experiment [7]; 5% in experiment [8]; -2.25% in experiment [9].

Take `CC(=O)c1c(F)cccc1N1CCC(CS(N)(=O)=O)CC1`: the Percent Effect in experiment [1] was -2%; in [2], -2.74%; in [3], 4.36%; in [4], -0.254%; in the experiment with Trypanosoma cruzi it was 0.595%; in [5] it was -2%. Besides, the Percent Effect was 10.4% in experiment [6]; 3.02% in the experiment filed under Homo sapiens; 4.17% in experiment [7]; 3.7% in experiment [8]; -2.94% in [9].

In the case of `Cn1nc(COc2cccnc2)c2c1CCN(c1cnccn1)C2`, the Percent Effect in experiment [1] was -4.47%; in experiment [2], 13.5%; in [3] it was -0.741%; in [4], 2.04%; in the experiment on Trypanosoma cruzi, 0.293%; in experiment [5] it was 14.3%. Moreover, the Percent Effect in [6] was 26.2%; in the experiment listed under Homo sapiens it was 4.97%; in [7], 5.41%; in experiment [8], 12.8%; in [9], -3.43%.

As for `CCc1ncc(CN(C)C(=O)Nc2cccnc2N2CCCC2)s1`, the Percent Effect in [1] is -6.28%; in experiment [2] it was 13.2%; in experiment [3], -27.9%; in [4] it was 8.15%; in the experiment on Trypanosoma cruzi, 7.38%; in experiment [5], 1.8%. Further, the Percent Effect in experiment [6] is 10.4%; in the experiment filed under Homo sapiens it was -11.4%; in [7], 5.42%; in [8], 13.6%; in [9] it was -1.2%.

As for `CCn1ccnc1CN1CCN(CCOc2ccccc2OC)CC1`, the Percent Effect in experiment [1] is -1.18%; in experiment [2] it was 0%; in experiment [3] it was -0.305%; in experiment [4] it was 3.72%; in the experiment on Trypanosoma cruzi, 6.39%; in experiment [5], 4.21%. Besides, the Percent Effect was 8.19% in experiment [6]; 7.16% in the experiment listed under Homo sapiens; 0.49% in experiment [7]; 7.32% in experiment [8]; -2.76% in experiment [9].

In the case of `Cn1cc(C2CCCN2C(=O)c2ccc(Br)o2)cn1` (stereo unspecified), the Percent Effect in [1] was -4.98%; in [2], 13.2%; in experiment [3] it was 2.02%; in [4], -8.81%; in the experiment on Trypanosoma cruzi, -3.64%; in [5] it was 1.08%. Further, the Percent Effect in [6] was determined as 1.27%; in the experiment filed under Homo sapiens, 16.1%; in [7], 0.493%; in experiment [8], 1.24%; in experiment [9], 1.07%.

As to `Cc1ccc(S(=O)(=O)NCCNC(=O)c2ccoc2)cc1F`, the Percent Effect is -4.47% in experiment [1]; 13.3% in experiment [2]; 4.57% in experiment [3]; 12.1% in experiment [4]; 5.75% with Trypanosoma cruzi; 5.21% in experiment [5]. The Percent Effect was found to be 15.5% in experiment [6]; 16.4% in the experiment listed under Homo sapiens; 3.83% in experiment [7]; 13.6% in experiment [8]; 86.1% in experiment [9].

`CCc1nc2n(n1)CC(NCc1ccnc(-c3ccccc3)n1)CC2` (stereo unspecified): the Percent Effect was -0.451% in experiment [1]; 0% in experiment [2]; -2.11% in experiment [3]; 2.45% in experiment [4]; 6.26% in the experiment on Trypanosoma cruzi; 3.6% in experiment [5]. Besides, the Percent Effect in experiment [6] was -4.32%; in the experiment listed under Homo sapiens, -20.9%; in [7] it was 3.45%; in [8], 6.17%; in experiment [9], 0.195%.

For the molecule `COc1ccc(OC)c(NC(=O)N2CCCC2c2ccco2)c1` (stereo unspecified), the Percent Effect is -1.78% in experiment [1]; 5.2% in experiment [2]; 7.39% in experiment [3]; -2.94% in experiment [4]; -0.888% in the experiment with Trypanosoma cruzi; 1.94% in experiment [5]. The Percent Effect in [6] is 7.83%; in the experiment filed under Homo sapiens it was 13.8%; in experiment [7], -1.06%; in experiment [8], 3.85%; in experiment [9], -8.44%.
